Reference: PubChem BioAssay AID1571 (National Center for Advancing Translational Sciences (NCATS), 2009)
Where “and” joins values, the source holds several entries; their conditions need not be identical. Equal entries are not always repeated. Inconclusive results are not listed. A number with no mark means an inactive call. Calls of active or inactive are those of the source. Calls follow the shape of the dose curve; as a rule, active = well fitted curve in the direction sought with a large enough effect; inconclusive = small, poorly fitted or top-dose-only effect, or effect the other way; inactive = flat fitted curve, though single readings scatter.

Assay: Total Fluorescence Confirmation Counterscreen for Inhibitors of the Interaction of Thyroid Hormone Receptor and Steroid Receptor Coregulator 2, Fluorescein Fluoroprobe
Settings: TRbeta/SRC2-fluorescein mix, total fluorescence interference; series mostly up to 92.2 µM; total fluorescence change, positive = fluorescent: at the top concentration
Excerpt: NIH Molecular Libraries Probe Production Network [MLPCN] NIH Chemical Genomics Center [NCGC] MLPCN Grant: DK058080 Assay Provider: R. Kip Guy, St. Jude Children's Research Hospital NCGC Assay Overview: Thyroid receptor (TR) regulates many homeostatic processes including basal metabolism, cardiovascular function, body weight, and lipid trafficking. TR modulators are potential therapeutics for obesity and hyperlipidemias but current thyroid analogs have undesirable side effects, particularly cardiac stimulation. To identify inhibitors that specifically prevent the interaction of TR with the steroid receptor coregulator 2 (SRC2), a fluorescence polarization assay was screened (Arnold et al., 2006). This assay detects interaction of the ligand-binding domain of human TRbeta with a fluorescein labeled SRC2 peptide, corresponding to a 20 amino acid region of the nuclear receptor interaction domain. Total fluorescence (555 nm excitation and 632 nm emission) was measured to identify potential fluorescent and light absorbing compounds. Such compounds may be artifacts that interfere with the fluorescence polarization assay. This assay is a confirmation assay for AID 1479. Arnold, L. A.; Estebanez-Perpina, E.; Togashi, M.; Shelat, A.; Ocasio, C. A.; McReynolds, A. C.; Nguyen, P.; Baxter, J. D.; Fletterick, R. J.; Webb, P.; Guy, R. K. A high-throughput screening method to identify small molecule inhibitors of thyroid hormone receptor coactivator binding. Sci STKE 2006, p 13.
NCGC Assay Protocol Summary: For screening, 5 uL/well 0.6 uM TRbeta and 20 nM SRC2 Fluorescein in protein buffer (20mM Tris hydrochloride, 100mM NaCl, 10% glycerol, 1mM EDTA, 0.01% NP-40, 1mM DTT, 1uM T3 and 5% DMSO) was dispensed into black solid 1536-well plates (Grenier) using a solenoid-based dispenser. Following transfer of 23 nL compound or DMSO vehicle by a pin tool, the plates were centrifuged 15 s at 1000 RPM and incubated 5 hr at ambient temperature. The plates were read by an Envision (Perkin Elmer) to detect fluorescence polarization of SRC2 Fluorescein (480 nm excitation and 535 nm emission). Data were normalized to unbound (all components except TRbeta) and bound SRC2 Fluorescein controls. Total fluorescence (TF) was calculated as follows: TF = S + 2P where S and P are fluorescence readings in the parallel and perpendicular channels, respectively. In this assay, we provide % activity data for each concentration as well as potencies for the active compounds.

Row | Structure (SMILES) | total fluorescence change, positive = fluorescent | Potency
1 | CC1=NN(Cc2ccccc2)C(=O)C1 | -15.6% | –
2 | O=C(/C=C/c1ccco1)NC(=S)Nc1cc(C(F)(F)F)ccc1N1CCOCC1 | 12.8% | –
3 | O=c1cc(C23CC4CC(CC(C4)C2)C3)[nH][nH]1 | 17.9% | –
4 | Cn1c(CCN2CCCCC2)nc2cc(NS(=O)(=O)c3ccc(Cl)cc3)ccc21 | 13% [at 0.0112 µM] | –
5 | CS(=O)(=O)c1ccc(C(=O)OCC(=O)NC(=O)C2CCCCC2)cc1[N+](=O)[O-] | 3.5% [at 0.0112 µM] | –
6 | C=CCSc1nnc2n(-c3ccccc3OC)c(=O)c3c4c(sc3n12)CCC4 | -4.12% [at 46.3 µM] | –
7 | Cc1cc2ccccc2n1CCNC(=O)C(C)Oc1ccccc1 (stereo not given) | -0.272% [at 46.3 µM] | –
8 | N#Cc1c(NC(=O)c2ccccc2Cl)n(Cc2ccccc2)c2nc3ccccc3nc12 | 13% | –
9 | COc1ccc(C(=O)/C=C/Nc2ccc(S(=O)(=O)Nc3ncccn3)cc2)cc1 | 8.87% [at 0.0112 µM] | –
10 | CCCCCCN=CC1=C(O)CC(C)(C)CC1=O | -5.99% [at 0.0112 µM] | –
11 | Cc1ccccc1Nc1cc2ccccc2c(=O)[nH]1 | – | 25.1 µM [fluorescent] (active) and 44.7 µM [fluorescent] (active)
12 | Cc1ccc2c(CC(=O)Nc3c(C(=O)c4ccc(F)cc4)oc4ccccc34)coc2c1C | -8.94% [at 184 µM] | –
13 | COn1c2c(c3c4nonc4ccc31)CCCC2 | -9.3% | –
14 | O=C(Nc1nc2ccc(Cl)cc2s1)c1ccc(N2CCCCC2)c([N+](=O)[O-])c1 | 1.47% | –
15 | C=CCNC(=O)/C(C#N)=C/c1c(C)nn(-c2ccc(Cl)cc2)c1Cl | -6.6% | –
16 | COc1ccc2c(c1)-c1nc(/N=C/c3c(O)ccc4ccccc34)sc1CC2 | 29.6% [at 5.76 µM] | –
17 | CCOc1cc(N2CCOCC2)c(OCC)cc1NC(C)C(=O)N1CCN(CC)CC1 (stereo not given) | 10.4% [at 11.6 µM] | –
18 | CCCc1nc2c(=O)n(C)c(=O)nc-2n(C)n1 | 2.84% | –
19 | CCOc1cc(C(c2c(C)[nH][nH]c2=O)c2c(C)[nH][nH]c2=O)ccc1OS(=O)(=O)c1ccc(C)cc1 | -13.9% | –
20 | CCCCOc1ccc(C(=O)CCN2CCOCC2)cc1 | -10.9% | –

Row | Structure (SMILES) | total fluorescence change, positive = fluorescent | Potency
21 | Cn1c(=O)[nH]c2nnc(-c3ccc(Cl)c(Cl)c3)nc2c1=O | -0.816% | –
22 | Cc1nc2ccccc2n2c(O)c(CC(=O)O)cc12 | – | 12.6 µM [fluorescent] (active)
23 | C=CCNC(=O)/C(C#N)=C\c1cc(Cl)c(OCC)c(OC)c1 | -7.54% | –
24 | COc1cc(NC(C)CCCN)c2ncccc2c1 (stereo not given) | -8.62% [at 184 µM] | –
25 | CCSc1ncc(Cl)c(C(=O)Nc2nc3ccc(OC)cc3s2)n1 | -5.55% [at 184 µM] | –
26 | O=C1CNC(=S)N1c1nc(-c2ccccc2)cs1 | 7.24% [at 0.0112 µM] | –
27 | Nc1cc(-c2ccccc2)c[nH]c1=O | – | 39.8 µM [fluorescent] (active)
28 | Nc1cnccc1C(=O)O | 12.4% | –
29 | CCOc1ccc(NC(=O)C(c2ccccn2)N(C(=O)CCl)c2ccc(F)cc2)cc1 (stereo not given) | 17.5% [at 5.76 µM] | –
30 | Cc1nnc(SCC(=O)Nc2ccc(N(C)C)cc2)[nH]c1=O | -3.74% [at 184 µM] | –
31 | COC(=O)/C(=C/Nc1ccc(O)cc1)[N+](=O)[O-] | 0.349% [at 5.76 µM] | –
32 | Cc1[nH][nH]c(=O)c1C(c1ccc(-c2ccccc2C(=O)O)o1)c1c(C)[nH][nH]c1=O | 24.3% | –
33 | COC(=O)c1ccccc1-c1ccc(C(c2c(C)[nH][nH]c2=O)c2c(C)[nH][nH]c2=O)o1 | 15.2% [at 5.76 µM] | –
34 | C/C(=C\C(=O)c1ccccc1)Nc1ccc(O)cc1 | 10.3% [at 11.6 µM] | –
35 | Cn1cc[nH]c1=S | 0.589% | –
36 | CN1CCc2ccc3c4c2[C@]1(C)Cc1cccc(c1-4)OCO3 | – | 100 µM [fluorescent] (active)
37 | CC(=O)NC1N=C(C)N(c2ccccc2)C1=O (stereo not given) | 15.2% | –
38 | CCOc1ccc(C2=Cc3cc(OC)c(OC)cc3C(=C(Cl)Cl)O2)cc1 | -2.95% | –
39 | COc1ccccc1Nc1cc2ccccc2c(=O)[nH]1 | – | 44.7 µM [fluorescent] (active)
40 | CC1=NN(c2ccc(F)cc2)C(=O)C1C(c1cccc(O)c1)c1c(C)[nH]n(-c2ccc(F)cc2)c1=O (stereo not given) | 23.1% | –
